Among the data in the OligoGym collection are sensor-assay potency score (higher = more potent) values, retold here.
Note: reference of the scale not given here.

The target in one test is AP4E1. In words: pooled miR-30 sensor sort-seq; sequence = guide strand. Conditions: shRNA.
TACATTAATTCACTTGTCCTTT had a sensor-assay potency score (higher = more potent) of -0.311.
The same measure, in the same setting: then AAGAACTTGAGATTGATCCTTT, with 0.655; and TAACTTGAAGAAATCTCTGTGG, with 0.558.
In the case of TAAAGAAGCATCTACCACCAAG, the sensor-assay potency score (higher = more potent) is -0.753.
The same measure, in the same setting: the result for TATTTGTCTCTTTCAGTCCTGT reads -0.0122; that for TTTCTTTATACCTTCCAGCTTC, -0.271; that for TTTCAGACTACTCAGTTCCTGC, -0.633.
Turning to TAATTTTTCTTCTTCGTGCTTG, the sensor-assay potency score (higher = more potent) stood at 0.244.
Turning to TTCATTATTACAGACTTCCATA, the sensor-assay potency score (higher = more potent) was -0.778.
On the same count and under the same terms, then TTCATTGTCTGAATAAACCATG, with -0.705; and TTTTCTTCGTACAATCTCCTTA, with 0.18; and TACAACTGTATTCACAAGGAGA, with -0.841.

A further test has as its target AP4S1. The test is described as above. Conditions: shRNA.
Turning to TTGTTCATTGGATCGAGAGAGA, the sensor-assay potency score (higher = more potent) was -1.06.
The same measure, in the same setting: the result for TAAATAGCCATCTCGTTCTCAG reads -0.314; that for TTAGAAAGTCGAGTCTGCCCTT, 0.201.
On to ATTAACTCCAACCACAATGAAG, for which the sensor-assay potency score (higher = more potent) was -1.9.
Still for that read-out and setting: the result for TTCATAAATAGCCATCTCGTTC reads -1.14.
As for TTATATTCAATGAAAGAGCATT, the sensor-assay potency score (higher = more potent) is -1.02.
On the same count and under the same terms, the result for TAGAAAGTCGAGTCTGCCCTTG reads -0.4; that for TTTGAATGATGAACTGTCTGGA, 0.922; that for TAAATCAAGAAAACATTCCGGA, 0.763.
Regarding TGAATGATGAACTGTCTGGAGA, the sensor-assay potency score (higher = more potent) is -0.912.
The same measure, in the same setting: then TATATCAGCTTAAAATCCTTAT, with -0.456; and TTGAATGATGAACTGTCTGGAG, with 0.198.

The target of a further test is APLNR. Described as above. The settings on record: shRNA.
In the case of TAACAGGTCAGCATGATGGTGA, the sensor-assay potency score (higher = more potent) is 0.0238.
Same read-out and setting: then TACAGCGTCTTCACCAGGTGGT, with 0.0282; and TTATCTGCTGACACACAGCCCA, with -0.574.
As to TAGCAATGAAGATATCAGCTGA, the sensor-assay potency score (higher = more potent) came to 0.487.
Regarding TATAAGTACAACACACACAGAC, the sensor-assay potency score (higher = more potent) worked out at 0.501.
Same read-out and setting: then TAGCACTGCACCTTAGTGGTGT, with 0.437.
The same measure, in the same setting: the result for TTTGAGGACAGCTCTGGGCAGA reads -0.516; that for TTCTCGTGCATCTGTTCTCCAC, -0.937.
TATCTAGTCAGTGTCATGGTGC registered a sensor-assay potency score (higher = more potent) of -0.323.
Consider TAGCGGTCGAAGCTGAGGCCGG, for which the sensor-assay potency score (higher = more potent) is -1.22.
On the same count and under the same terms, then TGTACTCACACTCAGACTGGTT, with -1.04; and TTGACGTAGCTGATGCAGGTGC, with 0.046; and TTCACTTTCATAGTCCTCCAAG, with -0.567.
In turn, TGGATTTCTCGTGCATCTGTTC had a sensor-assay potency score (higher = more potent) of -1.45.
Consider TAATTATCTGCTGACACACAGC, for which the sensor-assay potency score (higher = more potent) is -0.776.
